Data taken from PubChem BioAssay (Tox21).
Values joined by “and” are separate entries in the source; they are usually repeats but may differ in a detail not shown here. Identical values can stand only once. Inconclusive results are not listed. Active and inactive are the calls of the source. The call rests on the fitted dose curve; in most records, active means well fitted inhibition curve with a large enough effect in the repeat runs; inconclusive means weak or mixed curves; inactive means no such curve, though single readings can be large or run the other way.

These compounds were tested against Cytochrome P450 2C19 (Homo sapiens) (UniProt P33261) (assay: Cytochrome P450 Family 2 Subfamily C Member 19 (CYP2C19) small molecule antagonists: luciferase reporter qHTS assay (AID 1671197; further: nearly all actives have a fitted effect of over 65% in size)). Settings: P450-Glo CYP2C19 enzyme, luciferin luminescence, 1 h; series mostly up to 115 µM.
Sequence of Cytochrome P450 2C19 (Homo sapiens) (P33261 whole entry, looked up): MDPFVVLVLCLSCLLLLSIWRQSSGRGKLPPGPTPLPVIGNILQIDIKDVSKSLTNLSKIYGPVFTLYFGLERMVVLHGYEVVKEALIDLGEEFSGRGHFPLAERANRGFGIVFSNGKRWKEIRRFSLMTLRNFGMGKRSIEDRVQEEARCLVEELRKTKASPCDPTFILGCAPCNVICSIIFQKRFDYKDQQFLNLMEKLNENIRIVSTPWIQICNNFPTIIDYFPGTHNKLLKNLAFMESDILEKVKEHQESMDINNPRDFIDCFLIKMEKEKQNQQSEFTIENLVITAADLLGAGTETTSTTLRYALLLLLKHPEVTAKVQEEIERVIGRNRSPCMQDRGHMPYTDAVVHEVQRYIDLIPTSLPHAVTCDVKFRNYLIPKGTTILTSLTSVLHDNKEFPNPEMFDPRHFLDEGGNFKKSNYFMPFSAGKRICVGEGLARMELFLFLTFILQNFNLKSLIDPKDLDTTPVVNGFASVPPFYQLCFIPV
From the text: National Center for Advancing Translational Sciences [NCATS]
U.S. Environmental Protection Agency [EPA]
National Institutes of Environmental Health Sciences [NIEHS]
National Toxicology Program [NTP]
U.S. Food and Drug Administration [FDA]
Cytochrome P450 (CYP) enzymes are membrane-bound hemeproteins that play a key role in metabolism of drugs and xenobiotics. Evaluation of the effect of chemicals on CYP isozymes is useful to minimize the adverse drug reactions and toxicities in drug development process. Tox21 chemicals were tested for their effect on CYP enzyme activities by using P450-Glo (TM) screening systems (Promega Corporation, Madison, WI). These systems provide a luminescent method containing proluciferin substrates and are converted to luciferin products by CYP isozymes. The luciferin products formed are detected with a luciferin detection reagent, and the amount of light produced is proportional to CYP activity. P450-Glo (TM) CYP2C19 screening system (Catalog. No. V9880) was used to detect the compounds that interfere in CYP2C19 activity. The positive control compound used for CYP2C19 assay is ketoconazole (Sigma-Aldrich, St. Louis, MO).
Tox21 Assay Protocol Summary:
Two ul of enzyme-substrate mix was dispensed into medium binding white/solid 1536-well plates (Greiner Bio-One North America Inc., Monroe, NC) using a BioRaptr Flying Reagent Dispenser (FRD, Beckman Coulter, Brea, CA). Compounds dissolved in DMSO and positive control (ketoconazole) were transferred to the assay plates at 23 nl using a Pintool station (Wako, San Diego, CA). The assay plates were incubated at room temperature for 10 min. Then 2 ul of NADPH regeneration solution was added to each well of the assay plates using an FRD and incubated at 37C for 1 h. The reaction was stopped by adding 4 ul of detection reagent using an FRD and after 20 min incubation at room temperature the luminescence signal was measured using a ViewLux plate reader (Perkin Elmer, Shelton, CT). Data were expressed as relative luminescence units.
Potency means the concentration at half of the fitted maximal effect.

SMILES | Potency
CCCCCCCC(C)=O | inactive
Clc1ccc(C(c2ccccc2Cl)C(Cl)Cl)cc1 (stereo not given) | 1.59 µM (active) and 776 nM (active)
COc1cccc(OC)c1O | 39.9 µM (active)
CCN(CC)CCSC(=O)C(c1ccccc1)c1ccccc1 | 6.92 µM (active)
CC1(C)COCN1 | inactive
O=C1c2c(O)ccc([N+](=O)[O-])c2C(=O)c2c([N+](=O)[O-])ccc(O)c21 | 12.5 µM (active)
CC(C)=CC1CC(C)CCO1 (stereo not given) | inactive
CCCCCCCCCCCCCc1ccccc1 | inactive
Cc1ccc2ccc3cccc4ccc1c2c34 | 28.2 µM (active)
O=c1cccc[nH]1 | inactive
CC(=O)Oc1ccc(C2(c3ccc(OC(C)=O)cc3)Oc3ccccc3NC2=O)cc1 | 6.92 µM (active)
CCNc1nc(NC(C)CC)nc(OC)n1 (stereo not given) | 7.96 µM (active)
c1ccc(Nc2cccc3ccccc23)cc1 | 5.09 µM (active) and 10 µM (active)
CC(C)c1ccc(O)c(C(C)C)c1 | 7.1 µM (active)
CC(=O)Nc1ccc(O)cc1 | inactive
C=CC(=O)OCC(O)COc1ccccc1 (stereo not given) | 35.6 µM (active)
CN1CN(C)CN(C)C1 | inactive
Brc1ccccn1 | inactive
OCCC(O)CO (stereo not given) | inactive
CC1=CP(=O)(c2ccccc2)CC1 (stereo not given) | inactive

SMILES | Potency
Cc1ccc(N)cc1O | 3.56 µM (active)
CCO[Si](C)(C)OCC | inactive
Cc1cc(Nc2ccc(O)cc2)ccc1N | 19.9 µM (active)
C=C1C(C)(C)[C@@]2(Cl)C(Cl)[C@]1(Cl)C(Cl)(Cl)C2(Cl)Cl (stereo not given in full) | 1.96 µM (active)
COc1ccccc1OCCNCC(O)COc1cccc2[nH]c3ccccc3c12 (stereo not given) | 5.49 µM (active)
O=C1OC(=O)c2ccc3c4c(ccc1c24)C(=O)OC3=O | inactive
CCc1ccc(O)c(C(C)(C)C)c1 | 17.8 µM (active)
NC1(c2ccc(-c3nc4ccn5c(=O)[nH]nc5c4cc3-c3ccccc3)cc2)CCC1 | inactive
CC1CCCNC1 (stereo not given) | inactive
N#CSCSc1nc2ccccc2s1 | 39.9 µM (active)
COC(=O)NCCC[Si](OC)(OC)OC | inactive
Oc1ccc(-c2ccccc2)c(Cl)c1 | 22.4 µM (active)
CCc1cccc(C)c1 | inactive
CCc1ccc(C)nc1 | inactive
CCCCCCCC/C=C\CCCCCCCC(=O)N(C)CC(=O)O | inactive
O=C(O)Cc1ccc(OCCNC[C@H](O)c2ccccc2)cc1 | inactive
C=CC(C)(CCC=C(C)C)OC(=O)/C=C/c1ccccc1 (stereo not given) | 6.33 µM (active)
CN(C)c1ccc(N=NS(=O)(=O)O)cc1 | 0.421 µM (active)
c1ccc(Sc2ccccc2)cc1 | 7.1 µM (active)
Cc1cccc(Br)c1 | 35.8 µM (active)
